± gives the standard deviation.
Tests used:
[1] = test system: MILI (PIWIL2) piRISC loaded with piRNA #1 (26 nt); assay: pre-steady-state target cleavage rate (min^-1); guide: piRNA #1 5'p-UGAGGUAGUAGGUUGUAUAGUAUCCA; higher = faster piRNA-guided slicing of the target; conditions: auxiliary factor: 500 nM mouse GTSF1
Procedure, shortened: (§1)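 Cleave-'n-Seq reactions paired 0.1 nM transcribed, DNA-blocked target RNA library with 1 nM active affinity-purified piRISC holding one synthetic guide, plus or minus 500 nM GTSF1 partner protein, in HEPES–potassium acetate buffer at 33 °C for 0–8 or 0–960 min. After sequencing of uncleaved targets and normalisation to depth and weakly complementary targets, the pre-steady-state cleavage rate was taken from a burst-and-steady-state fit. Three trials were pooled, and k3 was capped at 0.0001 min^-1.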

[2] = test system: EfPiwi piRISC loaded with piRNA #1 (26 nt); assay: pre-steady-state target cleavage rate (min^-1); auxiliary factor: 500 nM Ephydatia muelleri Gtsf1; guide: piRNA #1 5'p-UGAGGUAGUAGGUUGUAUAGUAUCCA; MIWI and MILI are mouse PIWI proteins and EfPiwi is from a freshwater sponge; tags in brackets are library labels; higher = faster piRNA-guided slicing of the target
Procedure, shortened: as §1

Sequence	pre-steady-state target cleavage rate [1]	pre-steady-state target cleavage rate [2]
GGAGUGGAUACUAUACAACGUACAACCUCA	0.0258 ± 0.0036	0.00367 ± 0.0016
GGAGACCUAACUAUACAACCUACUACCUGCA	0.149 ± 0.034	0.0711 ± 0.039
GGAGAGGAAUCUAUACAACCUACUACCUCA	0.199 ± 0.015	0.00943 ± 0.0056
GGAGACGUACUAUACAACCUACUACCUCA	0.154 ± 0.015	0.0561 ± 0.022
GGAGACGAUACUAUUCAACGUACUACCUCA	0.0257 ± 0.0034	0.00355 ± 0.0011
GGAGAGGAUAGUAUACAACCUACUACGUCA	0.0614 ± 0.0098	0.0031 ± 0.0021
GGAGACGAUACUAUAGCAACCUACUACCUCA	0.162 ± 0.013	0.00432 ± 0.0027
GGAGAGGAUACUAUACAACCAACUACCACA	0.0058 ± 0.0018	0.00388 ± 0.0019
GGAGUGGAUUCUAUACAACCUAGUACCUCA	0.0634 ± 0.011	0.00168 ± 0.0013
GGAGACCUUACUAUACAAGCUACUACCUGA	0.158 ± 0.021	0.00346 ± 0.003
GGAGAGGAUACUAUACAACCUACUGCCUCA	0.126 ± 0.014	0.00919 ± 0.0038
GGAGACCUAACUAUACAACCUACUACCACA	0.176 ± 0.038	0.00545 ± 0.0034
GGAGUAGAUACUAUACAACCUACUACCUCA	0.186 ± 0.0093	0.158 ± 0.057
GGAGAGGAUACUAAACUACCUACUACCUCA	0.167 ± 0.011	0.00323 ± 0.003
GGAGAGGAUACUUUACAACCUUCUACCUCA	0.00789 ± 0.002	0.0032 ± 0.0028
GGAGACGAUACUAUACAACCUACUACCUAA	0.153 ± 0.015	0.103 ± 0.033
GGAGUGGUUACUAUUCAACCUACUACCUCA	0.202 ± 0.012	0.00293 ± 0.0021
GGAGUGGAUAGUAUACAUCCUACUACCUCA	0.189 ± 0.017	0.00444 ± 0.0024
GGAGUGGAUACUACACAACCUACUACCUCA	0.175 ± 0.011	0.082 ± 0.029
GGAGACCUAUCUACACAACCUACUACCUCA	0.072 ± 0.0099	0.00358 ± 0.0034
GGAGAGGAUACUAAUACAACCUACUACCUCA	0.147 ± 0.011	0.128 ± 0.048
GGAGAGGAUACUAUCAACCUACUACCUCA	0.154 ± 0.01	0.0088 ± 0.0053
GGAGACCAUACUAUAAAACCUACUACCUCA	0.2 ± 0.016	0.00433 ± 0.0026
GGAGACCUUACUAUACAACCUACUACCUAA	0.154 ± 0.019	0.00756 ± 0.0045
GGAGACGAUACUAUACAUCCUACUACGUCA	0.213 ± 0.033	0.00318 ± 0.0012
GGAGACCAUACUAAUACAACCUACUACCUCA	0.124 ± 0.014	0.0159 ± 0.0066
GGAGACGAUGCUAUACAACCUACUACCUCA	0.194 ± 0.021	0.00734 ± 0.0042
GGAGUGGAUACUAUACUACGUACUACCUCA	0.042 ± 0.0043	0.00381 ± 0.0021
GGAGAGGAUACUAUAGAACCUACUACCUGA	0.0217 ± 0.005	0.00264 ± 0.0017
GGAGUGCAUACUAUACAACCUACUACCACA	0.124 ± 0.013	0.00342 ± 0.0028

Reference: the supplement of paper PMC10338343
